Source: PubChem BioAssay (EPA / NIEHS)
The source made the active and inactive calls. The calls were made as follows: active = hit-call score of the fitted dose curve at least 0.9, where 1 is the maximum; inactive = score below 0.9.

Key:
[1] = ATG_GLI_CIS: Attagene CIS-FACTORIAL HepG2 Assay for human Zinc Finger Protein GLI1 (AID 2282945); details: HepG2, Attagene cis-factorial reporter mRNA, GLI element; actives raise or lower the signal
Method in brief: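 HepG2 cells transiently transfected with cis-promoter multiplexed reporter units report endogenous transcription factor activity. After 24 h chemical exposure, reporter mRNA was quantified by RT-PCR, 6-FAM labelling, HpaI digestion and capillary electrophoresis, with bidirectional fitting against DMSO.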

[2] = target: Bile acid receptor (Homo sapiens) (UniProt Q96RI1); experiment: ATG_IR1_CIS: Attagene CIS-FACTORIAL HepG2 Assay for human Nuclear Receptor Subfamily 1 Group H Member 4 (NR1H4), IR1 submotif (AID 2282946); details: IR1 reporter transcription, actives raise or lower the signal
Method in brief: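 Transient MRTU transfection, HepG2; 24 h dosing; RNA → RT-PCR → 6-FAM primer extension → HpaI digest → capillary electrophoresis fluorescence. Gain/loss of signal fitted relative to DMSO.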

[3] = ATG_GRE_CIS: Attagene CIS-FACTORIAL HepG2 Assay for human Glucocorticoid Response Elements (GRE) (AID 2282947); details: HepG2 GRE cis-reporter, Attagene multiplex mRNA; actives raise or lower the signal
Method in brief: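 HepG2 cells transiently transfected with multiple cis-promoter reporter units measure endogenous TF activity; 24 h compound exposure. Reporter mRNA quantified by RT-PCR, FAM labelling, HpaI digestion and capillary electrophoresis; bidirectional fit vs DMSO baseline.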

[4] = ATG_ISRE_CIS: Attagene CIS-FACTORIAL HepG2 Assay for human Interferon Regulatory Factor 1 (IRF1) binding to an Interferon-Stimulated Response Element (ISRE) (AID 2282948); details: HepG2 ISRE cis-reporter (Attagene), mRNA transcription readout; actives raise or lower the signal
Method in brief: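 Cell-based cis-reporter assay; HepG2; 24 h exposure; reporter mRNA by RT-PCR plus capillary electrophoresis fluorescence; activity in either direction scored relative to DMSO.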

[5] = ATG_M_32_CIS: Attagene CIS-FACTORIAL HepG2 Assay for M32 Transcription Factor (Internal Marker) (AID 2282949); details: HepG2 Attagene cis-factorial M32 reporter, mRNA; actives raise or lower the signal;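 also: background control marker of the multiplexed CIS panel rather than a real target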
Method in brief: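 Following 24 h chemical exposure of HepG2 cells transiently expressing cis-promoter reporter constructs, reporter transcript levels were determined by RT-PCR with fluorescent labelling and capillary electrophoresis, then fitted bidirectionally against DMSO.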

[6] = ATG_M_06_CIS: Attagene CIS-FACTORIAL HepG2 Assay for M06 Transcription Factor (Internal Marker) (AID 2282950); details: HepG2 Attagene CIS-FACTORIAL M06 internal marker reporter; actives raise or lower the signal
Method in brief: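 Steps: transfect HepG2 with multiplexed cis-element reporter constructs; dose chemical 24 h; extract RNA with DNase treatment; reverse-transcribe, PCR-amplify, 6-FAM label, HpaI digest; separate fragments by capillary electrophoresis. Activity fitted both directions versus DMSO.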

[7] = target: Hypoxia-inducible factor 1-alpha (Homo sapiens) (UniProt Q16665); experiment: ATG_HIF1a_CIS: Attagene CIS-FACTORIAL HepG2 Assay for human Hypoxia Inducible Factor 1 (HIF1A) (AID 2282951); details: HepG2 Attagene cis-factorial HIF1a reporter transcription; actives raise or lower the signal
Method in brief: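 Cis-element reporter constructs were transiently transfected into HepG2 cells, which were treated for 24 h; reporter RNA was reverse-transcribed, amplified, labelled and resolved by capillary electrophoresis.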

[8] = target: Hepatocyte nuclear factor 6 (Homo sapiens) (UniProt Q9UBC0); experiment: ATG_HNF6_CIS: Attagene CIS-FACTORIAL HepG2 Assay for human Hepatocyte Nuclear Factor 6 (HNF6) (AID 2282952); details: HepG2 Attagene cis-factorial HNF6 reporter transcription; actives raise or lower the signal
Method in brief: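 HepG2 cells transiently transfected with cis-element-driven multiple reporter transcription units, dosed 24 h; reporter mRNA quantified by RT-PCR, FAM primer extension, HpaI digestion and capillary electrophoresis; bidirectional fit versus DMSO baseline.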

[9] = target: Heat shock factor protein 1 (Homo sapiens) (UniProt Q00613); experiment: ATG_HSE_CIS: Attagene CIS-FACTORIAL HepG2 Assay for human Heat Shock Transcription Factor 1 (HSE) (AID 2282953); details: HepG2 HSE cis-reporter, Attagene RNA transcription; actives raise or lower the signal
Method in brief: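 Cells were transfected with cis-element-driven reporter constructs, dosed for 24 h, then total RNA was reverse-transcribed and reporter cDNA amplified, FAM-labelled and digested with HpaI. Fragments were resolved by capillary electrophoresis; gain or loss was fitted against DMSO.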

[10] = ATG_MRE_CIS: Attagene CIS-FACTORIAL HepG2 Assay for human Metal Responsive Element (MRE) (AID 2282954); details: HepG2 MRE cis-reporter transcription, Attagene multiplex; actives raise or lower the signal
Method in brief: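 HepG2 cells transiently transfected with multiple cis-element reporter units measure endogenous MTF1-driven transcription. After 24 h compound exposure, reporter mRNA is quantified by RT-PCR with 6-FAM labelling, HpaI digestion and capillary electrophoresis; bidirectional fits versus DMSO.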

[11] = target: Paired box protein Pax-6 (Homo sapiens) (UniProt P26367); experiment: ATG_Pax6_CIS: Attagene CIS-FACTORIAL HepG2 Assay for human Paired Box 6 (PAX6) (AID 2282956); details: HepG2 CIS-FACTORIAL PAX6 reporter transcription, RNA readout; actives raise or lower the signal
Method in brief: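 Multiplexed cis-reporter HepG2 system; 24 h treatment; reporter mRNA read by RT-PCR/CE fluorescence; bidirectional fit vs DMSO.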

[12] = ATG_PXRE_CIS: Attagene CIS-FACTORIAL HepG2 Assay for human Pregnane X Receptor Element (PXRE) (AID 2282957); details: HepG2 Attagene CIS-FACTORIAL PXRE reporter, mRNA; actives raise or lower the signal
Method in brief: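 HepG2 cells transiently transfected with cis-regulated multiple reporter transcription units; endogenous factor activity measured as reporter mRNA 24 h after dosing. RT-PCR, fluorescent primer extension, HpaI digestion, capillary electrophoresis; bidirectional fit versus DMSO baseline.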

[13] = ATG_PPRE_CIS: Attagene CIS-FACTORIAL HepG2 Assay for human Peroxisome Proliferator-activated Response Element (PPRE) (AID 2282958); details: HepG2 PPRE cis-element reporter, Attagene transcription factor profiling; actives raise or lower the signal
Method in brief: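 DMSO served as negative control and baseline for bidirectional curve fitting. Signal came from PPRE-regulated reporter mRNA in HepG2 cells, measured 24 h post-dosing by RT-PCR, 6-FAM primer extension and capillary electrophoresis.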

[14] = ATG_RORE_CIS: Attagene CIS-FACTORIAL HepG2 Assay for human RAR-related Orphan Receptor Element (RORE) (AID 2282959); details: HepG2 Attagene cis-factorial RORE reporter, mRNA; actives raise or lower the signal
Method in brief: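 Transfect HepG2 with MRTUs; treat 24 h; extract RNA; RT with oligo(dT); PCR with reporter-specific primers; 6-FAM primer extension; HpaI digest 2 h at 37 C; capillary electrophoresis. Fit vs DMSO, bidirectional.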

[15] = ATG_Sox_CIS: Attagene CIS-FACTORIAL HepG2 Assay for human SRY-box transcription factor (SOX) (AID 2282960); details: HepG2 Attagene cis-factorial SOX reporter, mRNA; actives raise or lower the signal
Method in brief: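 Fluorescence-labelled cDNA fragments from reporter transcripts, sized by CE, give the signal. Cells: HepG2, transiently transfected with cis-regulated reporter units. Exposure 24 h; DMSO negative control; bidirectional curve fitting.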

[16] = target: Transcription factor Sp1 (Homo sapiens) (UniProt P08047); experiment: ATG_Sp1_CIS: Attagene CIS-FACTORIAL HepG2 Assay for human Specificity Protein 1 (Sp1) (AID 2282961); details: HepG2 Sp1 cis-reporter transcription, actives raise or lower the signal
Method in brief: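 Chemicals are dosed onto HepG2 cells transfected with multiple cis-promoter reporter constructs, and after 24 h reporter RNA is reverse-transcribed, PCR-amplified and resolved by capillary electrophoresis for fluorescence quantitation; activity is scored up or down against DMSO.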

[17] = ATG_SREBP_CIS: Attagene CIS-FACTORIAL HepG2 Assay for human Sterol Regulatory Element Binding (SREBP) (AID 2282962); details: HepG2 Attagene cis-factorial SREBP reporter, mRNA; actives raise or lower the signal
Method in brief: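 mRNA induction of transfected cis-promoter reporters in HepG2 cells, 24 h post-dose. Detection: RT-PCR with 6-FAM-labelled products, HpaI digest, capillary electrophoresis. DMSO served as negative control and baseline.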

[18] = target: Signal transducer and activator of transcription 3 (Homo sapiens) (UniProt P40763); experiment: ATG_STAT3_CIS: Attagene CIS-FACTORIAL HepG2 Assay for human Signal Transducer and Activator of Transcription 3 (STAT3) (AID 2282963); details: HepG2, Attagene cis-factorial STAT3 reporter transcription; actives raise or lower the signal
Method in brief: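 HepG2 cells transiently transfected with cis-element-driven multiple reporter transcription units; after 24 h chemical exposure, reporter mRNA measured by RT-PCR, 6-FAM primer-extension labelling, HpaI digestion and capillary electrophoresis. Bidirectional fitting versus DMSO baseline.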

[19] = ATG_TA_CIS: Attagene CIS-FACTORIAL HepG2 Assay for human TA Basal Promoter (AID 2282964); details: HepG2 Attagene CIS-factorial TA basal promoter reporter; actives raise or lower the signal
Method in brief: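 Steps: transfect HepG2 with MRTUs; dose 24 h; isolate RNA, DNase-treat, reverse-transcribe; PCR and FAM-label reporter cDNA; digest with HpaI 2h at 37 C; run capillary electrophoresis. Activity fitted both directions against DMSO.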

[20] = ATG_PBREM_CIS: Attagene CIS-FACTORIAL HepG2 Assay for human Phenobarbital-responsive Enhancer Module (PBREM) (AID 2282955); details: HepG2 PBREM cis-reporter, Attagene multiplexed transcription; actives raise or lower the signal
Method in brief: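 Multiplexed cis-reporter readout in human hepatoma HepG2 cells; PBREM-regulated transcript quantified after 24 h exposure by fluorescent RT-PCR fragment analysis. Signal changes up or down fitted relative to DMSO.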

Measured: AC50

Heat shock factor protein 1 (Homo sapiens), sequence (Q00613 whole entry, looked up, the tested form may be a part): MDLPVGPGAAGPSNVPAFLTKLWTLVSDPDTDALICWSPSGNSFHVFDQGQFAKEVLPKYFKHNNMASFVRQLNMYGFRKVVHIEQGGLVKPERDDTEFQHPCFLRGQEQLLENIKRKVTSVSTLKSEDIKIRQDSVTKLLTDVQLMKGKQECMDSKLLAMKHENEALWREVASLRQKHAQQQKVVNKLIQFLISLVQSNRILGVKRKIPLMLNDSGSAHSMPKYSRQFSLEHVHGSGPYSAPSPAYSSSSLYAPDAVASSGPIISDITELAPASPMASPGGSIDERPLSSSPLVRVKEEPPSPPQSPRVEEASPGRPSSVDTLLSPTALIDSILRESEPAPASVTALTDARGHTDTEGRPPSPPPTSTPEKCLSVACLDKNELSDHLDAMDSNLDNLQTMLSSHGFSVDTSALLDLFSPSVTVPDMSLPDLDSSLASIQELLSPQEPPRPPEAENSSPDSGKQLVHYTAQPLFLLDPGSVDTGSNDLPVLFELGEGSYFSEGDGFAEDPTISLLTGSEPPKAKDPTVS
Transcription factor Sp1 (Homo sapiens), sequence (P08047 whole entry, looked up): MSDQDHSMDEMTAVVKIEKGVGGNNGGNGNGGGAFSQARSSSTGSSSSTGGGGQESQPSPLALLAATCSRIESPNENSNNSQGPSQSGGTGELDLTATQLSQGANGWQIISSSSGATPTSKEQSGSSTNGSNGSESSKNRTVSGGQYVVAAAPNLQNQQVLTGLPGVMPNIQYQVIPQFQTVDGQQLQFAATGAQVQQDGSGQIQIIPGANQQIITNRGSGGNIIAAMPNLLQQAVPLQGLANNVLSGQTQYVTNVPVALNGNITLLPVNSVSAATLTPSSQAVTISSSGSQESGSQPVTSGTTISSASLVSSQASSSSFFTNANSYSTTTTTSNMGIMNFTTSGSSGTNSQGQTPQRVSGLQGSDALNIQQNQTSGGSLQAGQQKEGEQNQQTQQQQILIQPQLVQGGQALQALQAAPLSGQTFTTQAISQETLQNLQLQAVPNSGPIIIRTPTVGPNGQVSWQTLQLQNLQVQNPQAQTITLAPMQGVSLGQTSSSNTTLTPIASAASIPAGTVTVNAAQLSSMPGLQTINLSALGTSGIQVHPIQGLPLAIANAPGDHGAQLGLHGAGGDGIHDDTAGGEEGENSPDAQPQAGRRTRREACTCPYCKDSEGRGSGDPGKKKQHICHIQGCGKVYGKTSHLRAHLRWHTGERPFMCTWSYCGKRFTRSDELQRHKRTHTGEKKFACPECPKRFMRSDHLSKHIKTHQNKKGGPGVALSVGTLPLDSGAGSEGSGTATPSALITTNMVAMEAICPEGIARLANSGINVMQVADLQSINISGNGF
Hepatocyte nuclear factor 6 (Homo sapiens), sequence (Q9UBC0 whole entry, looked up): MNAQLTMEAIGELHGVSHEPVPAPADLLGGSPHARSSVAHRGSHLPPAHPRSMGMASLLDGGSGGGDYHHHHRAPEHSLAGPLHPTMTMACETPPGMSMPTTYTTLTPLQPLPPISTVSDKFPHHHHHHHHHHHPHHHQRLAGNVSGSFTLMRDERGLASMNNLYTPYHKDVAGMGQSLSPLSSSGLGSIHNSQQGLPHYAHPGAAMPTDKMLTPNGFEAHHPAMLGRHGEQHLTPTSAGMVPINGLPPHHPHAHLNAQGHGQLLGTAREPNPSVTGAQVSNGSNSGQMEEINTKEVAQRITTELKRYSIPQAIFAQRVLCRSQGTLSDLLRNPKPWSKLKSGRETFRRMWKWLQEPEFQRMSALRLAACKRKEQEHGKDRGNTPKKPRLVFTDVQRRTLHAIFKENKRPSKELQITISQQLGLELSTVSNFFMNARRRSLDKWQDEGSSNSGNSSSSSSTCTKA
Bile acid receptor (Homo sapiens), sequence (Q96RI1 whole entry, looked up): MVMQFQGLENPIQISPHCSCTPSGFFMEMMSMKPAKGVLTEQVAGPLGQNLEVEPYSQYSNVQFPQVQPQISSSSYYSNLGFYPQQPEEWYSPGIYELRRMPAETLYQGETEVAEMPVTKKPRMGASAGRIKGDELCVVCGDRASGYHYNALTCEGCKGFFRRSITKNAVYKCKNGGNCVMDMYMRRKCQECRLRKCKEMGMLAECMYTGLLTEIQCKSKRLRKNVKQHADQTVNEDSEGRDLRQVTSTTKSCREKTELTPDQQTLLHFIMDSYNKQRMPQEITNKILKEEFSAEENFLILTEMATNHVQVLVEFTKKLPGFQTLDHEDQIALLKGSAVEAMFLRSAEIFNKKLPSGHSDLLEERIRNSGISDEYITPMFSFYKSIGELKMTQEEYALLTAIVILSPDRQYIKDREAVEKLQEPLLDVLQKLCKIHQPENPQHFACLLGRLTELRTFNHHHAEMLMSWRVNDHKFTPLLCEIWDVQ
Hypoxia-inducible factor 1-alpha (Homo sapiens), sequence (Q16665 whole entry, looked up): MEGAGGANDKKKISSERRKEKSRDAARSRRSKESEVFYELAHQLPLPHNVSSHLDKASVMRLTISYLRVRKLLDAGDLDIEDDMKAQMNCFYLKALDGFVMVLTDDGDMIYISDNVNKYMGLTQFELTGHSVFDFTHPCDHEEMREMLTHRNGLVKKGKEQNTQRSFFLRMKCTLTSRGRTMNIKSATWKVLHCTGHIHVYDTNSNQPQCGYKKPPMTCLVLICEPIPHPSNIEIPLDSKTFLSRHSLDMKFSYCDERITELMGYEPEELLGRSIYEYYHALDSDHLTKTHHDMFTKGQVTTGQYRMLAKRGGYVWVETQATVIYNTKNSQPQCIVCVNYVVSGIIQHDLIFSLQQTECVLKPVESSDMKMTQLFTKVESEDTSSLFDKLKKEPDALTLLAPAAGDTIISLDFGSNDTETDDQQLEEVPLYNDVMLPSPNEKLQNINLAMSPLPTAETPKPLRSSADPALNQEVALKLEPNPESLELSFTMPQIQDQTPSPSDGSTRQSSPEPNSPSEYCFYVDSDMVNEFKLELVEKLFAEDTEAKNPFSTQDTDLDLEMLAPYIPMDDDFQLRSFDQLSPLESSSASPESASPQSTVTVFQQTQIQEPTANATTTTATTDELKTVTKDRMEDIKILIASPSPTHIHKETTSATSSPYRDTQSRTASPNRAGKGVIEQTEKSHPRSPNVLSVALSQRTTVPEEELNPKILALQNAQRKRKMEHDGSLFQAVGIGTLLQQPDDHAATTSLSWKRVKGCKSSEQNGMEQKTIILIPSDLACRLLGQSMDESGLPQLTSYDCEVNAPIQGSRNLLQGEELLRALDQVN
Signal transducer and activator of transcription 3 (Homo sapiens), sequence (P40763 whole entry, looked up): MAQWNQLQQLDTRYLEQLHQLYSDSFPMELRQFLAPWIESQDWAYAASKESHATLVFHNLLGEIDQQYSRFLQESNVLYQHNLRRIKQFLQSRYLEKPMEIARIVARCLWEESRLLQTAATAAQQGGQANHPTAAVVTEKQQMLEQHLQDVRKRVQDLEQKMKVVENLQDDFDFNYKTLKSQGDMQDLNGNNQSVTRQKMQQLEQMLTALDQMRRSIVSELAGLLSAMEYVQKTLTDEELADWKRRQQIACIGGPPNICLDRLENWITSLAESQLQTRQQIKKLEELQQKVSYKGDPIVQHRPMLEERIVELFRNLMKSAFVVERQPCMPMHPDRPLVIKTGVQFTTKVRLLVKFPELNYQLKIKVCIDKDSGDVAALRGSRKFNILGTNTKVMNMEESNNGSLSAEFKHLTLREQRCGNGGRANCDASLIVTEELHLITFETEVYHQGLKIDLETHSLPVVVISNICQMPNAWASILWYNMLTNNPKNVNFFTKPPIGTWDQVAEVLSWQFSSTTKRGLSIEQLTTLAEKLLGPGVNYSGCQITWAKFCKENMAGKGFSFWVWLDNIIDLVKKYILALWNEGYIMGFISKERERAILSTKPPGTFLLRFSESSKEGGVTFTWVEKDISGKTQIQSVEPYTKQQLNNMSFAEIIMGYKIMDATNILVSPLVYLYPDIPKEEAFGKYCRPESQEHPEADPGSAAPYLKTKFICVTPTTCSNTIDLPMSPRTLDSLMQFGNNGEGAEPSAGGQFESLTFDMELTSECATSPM
Paired box protein Pax-6 (Homo sapiens), sequence (P26367 whole entry, looked up): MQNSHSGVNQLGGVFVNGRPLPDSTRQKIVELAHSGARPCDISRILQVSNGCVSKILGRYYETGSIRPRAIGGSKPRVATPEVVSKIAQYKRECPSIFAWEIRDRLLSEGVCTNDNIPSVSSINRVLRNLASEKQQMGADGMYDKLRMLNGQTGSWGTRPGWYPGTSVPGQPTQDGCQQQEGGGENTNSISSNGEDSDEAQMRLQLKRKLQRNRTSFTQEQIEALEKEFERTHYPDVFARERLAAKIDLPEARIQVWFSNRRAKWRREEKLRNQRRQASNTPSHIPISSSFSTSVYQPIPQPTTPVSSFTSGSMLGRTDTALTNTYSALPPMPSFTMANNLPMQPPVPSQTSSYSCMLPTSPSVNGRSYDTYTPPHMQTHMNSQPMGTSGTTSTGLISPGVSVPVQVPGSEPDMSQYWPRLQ

FC(F)(F)C(F)(F)C(F)(F)C(F)(F)C(F)(F)C(F)(F)C(F)(F)Br
not listed: [20]
inactive: all other assays above

C#C[C@]1(O)CC[C@H]2[C@@H]3CCc4cc(OC)ccc4[C@H]3CC[C@@]21C
active: [10] 7.54 µM | [12] 5.32 µM
not listed: [20]
inactive: all other assays above

CC(C)(C)c1ccc(OC2CCCCC2O)cc1 (stereo not drawn)
active: [20] 26.1 µM | [12] 1.73 µM | [17] 26.5 µM
inactive: all other assays above

CO[Si](OC)(c1ccccc1)c1ccccc1
active: [12] 18.1 µM
not listed: [1] | [20]
inactive: all other assays above

O=S(=O)(OCCOC(F)(F)F)C(F)(F)F
not listed: [1] | [20]
inactive: all other assays above

CC(=O)Nc1ccc(N=Nc2cc(C)ccc2O)cc1
active: [10] 27.6 µM | [12] 19.5 µM | [13] 39.6 µM
not listed: [1] | [20]
inactive: all other assays above

OCC(F)(F)C(F)(F)C(F)(F)C(F)(F)C(F)(F)C(F)F
not listed: [1]
inactive: all other assays above

CC(C)OC(=O)c1ccccc1C(=O)OC(C)C
active: [12] 3.7 µM
not listed: [1]
inactive: all other assays above

Nc1ccc(S(=O)(=O)Nc2nccs2)cc1
not listed: [1] | [2] | [7] | [14] | [20]
inactive: all other assays above

CC(C)(C)C(=O)CC(=O)C(F)(F)C(F)(F)C(F)(F)F
not listed: [1] | [19] | [20]
inactive: all other assays above

FC1CC(F)(F)C(F)(F)C1(F)F (stereo not drawn)
not listed: [1]
inactive: all other assays above

CN(C)Cc1ccccc1O
active: [19] 165 µM
not listed: [1]
inactive: all other assays above

O=C(O)C(F)(F)C(F)(F)C(F)(F)C(F)(F)F
not listed: [1]
inactive: all other assays above

FC(F)(F)C(F)(F)C(F)(F)CI
not listed: [1]
inactive: all other assays above
